The text below walks through data of PubChem BioAssay (EPA / NIEHS).

Read-out in test [1]: Transforming Growth Factor (TGFA), TGFA (gene 7039)
The test is described as follows: LTEA_HepaRG_TGFA: Life Technologies and Expression Analysis (LTEA) Assay for Transforming Growth Factor (TGFA) using HepaRG (AID 2283532). Conditions: mRNA level, 48 h; actives raise or lower the signal. In outline:
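HepaRG (human liver line), 48 h exposure, 8 conc. half-log down from 100 uM, 0.5% DMSO vehicle, duplicates; serum-free induction medium. TGFA mRNA by TaqMan qRT-PCR, ACTB/GAPDH/POLR2A normalization; gain/loss fit vs DMSO.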

Read-out in test [2]: Transforming Growth Factor (TGFB1), TGFB1 (gene 7040)
The test is described as follows: LTEA_HepaRG_TGFB1: Life Technologies and Expression Analysis (LTEA) Assay for Transforming Growth Factor (TGFB1) Transporter using HepaRG (AID 2283533). Conditions: mRNA level, 48 h; actives raise or lower the signal. In outline: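 Eight-point concentration-response (max 100 uM, half-log) in HepaRG under serum-free induction conditions, 48 h. TGFB1 mRNA by qRT-PCR, housekeeping-normalized.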

Read-out in test [3]: Tumor necrosis factor receptor 1 (TNFRSF1A), TNFRSF1A (gene 7132)
The test is described as follows: LTEA_HepaRG_TNFRSF1A: Life Technologies and Expression Analysis (LTEA) Assay for Tumor necrosis factor receptor 1 (TNFRSF1A) using HepaRG (AID 2283535). Conditions: mRNA level, 48 h; actives raise or lower the signal. The method in brief: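 Assay uses 48 h chemical treatment of differentiated HepaRG monolayers, tested in duplicate at eight concentrations from 100 uM downward in 0.5% DMSO. mRNA is normalized to ACTB, GAPDH and POLR2A, with induction or suppression fitted relative to vehicle.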

Read-out in test [4]: Thyroid Hormone Responsive (THRSP), THRSP (gene 7069)
Kind of test: LTEA_HepaRG_THRSP: Life Technologies and Expression Analysis (LTEA) Assay for Thyroid Hormone Responsive (THRSP) using HepaRG (AID 2283536). Conditions: mRNA level, 48 h; actives raise or lower the signal. The method in brief:
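mRNA induction or loss relative to 0.5% DMSO vehicle was fitted bidirectionally across an eight-point curve whose highest exposure was 100 uM. Human HepaRG liver cells received chemicals in duplicate over 48 h before RNA extraction.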

Read-out in test [5]: UDP glucuronosyltransferase (UGT1A1), UGT1A1 (gene 54658)
The test is described as follows: LTEA_HepaRG_UGT1A1: Life Technologies and Expression Analysis (LTEA) Assay for UDP glucuronosyltransferase (UGT1A1) using HepaRG (AID 2283538). Conditions: mRNA level, 48 h; actives raise or lower the signal. The method in brief:
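Readout is UGT1A1 transcript level by qRT-PCR, normalized to three housekeeping genes, after 48 h chemical treatment of HepaRG cells. Concentrations ran from 100 uM down in half-log steps with 0.5% DMSO, and gain or loss relative to DMSO was fitted.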

Read-out in test [6]: UDP glucuronosyltransferase (UGT1A6), UGT1A6 (gene 54578)
The test is described as follows: LTEA_HepaRG_UGT1A6: Life Technologies and Expression Analysis (LTEA) Assay for UDP glucuronosyltransferase (UGT1A6) using HepaRG (AID 2283539). Conditions: mRNA level, 48 h; actives raise or lower the signal. The method in brief:
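Measures mRNA change in HepaRG hepatic cells exposed 48 h to chemicals (eight-point, maximum 100 uM, 0.5% DMSO vehicle) in serum-free induction medium. Expression normalized to endogenous controls; DMSO served as negative control and baseline.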

Read-out in test [7]: X-box binding protein 1 (XBP1), XBP1 (gene 7494)
The test is described as follows: LTEA_HepaRG_XBP1: Life Technologies and Expression Analysis (LTEA) Assay for X-box binding protein 1 (XBP1) using HepaRG (AID 2283540). Conditions: mRNA level, 48 h; actives raise or lower the signal. The method in brief:
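Eight concentrations (half-log, highest 100 uM, 0.5% DMSO) tested in duplicate on HepaRG cells over 48 h in serum-free induction medium; qRT-PCR of XBP1 normalised to ACTB, GAPDH, POLR2A.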

A short description of test [8]: LTEA_HepaRG_LDH_cytotoxicity: Cytotoxicity Assessment in the Life Technologies and Expression Analysis (LTEA) Assay (AID 2283563; active means hit-call score of the fitted dose curve at least 0.9, where 1 is the maximum;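 on AC50: LDH activity released into spent culture medium as a marker of cell death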). In outline:
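Spent-medium LDH after 48 h chemical exposure of HepaRG cells in serum-free induction medium; eight concentrations, half-log dilutions from 100 uM, duplicate wells, fitted upward relative to 0.5% DMSO.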

Read-out in the next test: TIMP1, TIMP1 (gene 7076)
Kind of test: LTEA_HepaRG_TIMP1: Life Technologies and Expression Analysis (LTEA) Assay for TIMP1 using HepaRG (AID 2283534).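 Further: TaqMan qRT-PCR signal normalized to ACTB GAPDH and POLR2A housekeeping genes.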 Conditions: mRNA level, 48 h; actives raise or lower the signal. In outline:
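TIMP1 induction or repression in HepaRG cells after 48 h chemical exposure (eight concentrations, highest 100 uM), assessed by normalized qRT-PCR with bidirectional fitting to DMSO controls.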

Read-out in test [9]: Cellular tumor antigen p53 (Homo sapiens) (UniProt P04637)
The test is described as follows: LTEA_HepaRG_TP53: Life Technologies and Expression Analysis (LTEA) Assay for Tumor Protein P53 (TP53) using HepaRG (AID 2283537). Conditions: mRNA level, 48 h; actives raise or lower the signal. The method in brief:
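Read-out is TP53 transcript level by microfluidic qRT-PCR, normalised to three housekeeping genes and fitted bidirectionally against DMSO. Human HepaRG cells received compounds for 48 h, highest concentration 100 uM.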

Test [10] is described as follows: ATG_XTT_Cytotoxicity: Cytotoxicity Assessment in the Attagene TRANS-FACTORIAL HepG2 Assay (AID 2283584; active means hit-call score of the fitted dose curve at least 0.9, where 1 is the maximum). In outline: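 24 h chemical exposure of reporter-transfected HepG2; XTT signal loss vs DMSO indicates cytotoxicity.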
A short description of test [11]: TOX21_p53_BLA_p2_viability: Viability Assessment in the Tox21 HCT-116 p53 Agonism Beta-lactamase Assay, Phase 2 (AID 2283591; active means hit-call score of the fitted dose curve at least 0.9, where 1 is the maximum;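 further: compound exposure lasted 16 h at 37 °C; actives lower the ATP signal meaning cytotoxicity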). The method in brief:
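Cytotoxicity readout: CellTiter-Glo ATP luminescence, 30 min at room temperature, after the beta-lactamase read. Cells were HCT116 exposed 16 h at 37C to compounds pin-transferred at 217-fold dilution from DMSO stocks.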

Test [12] addresses Cellular tumor antigen p53 (Homo sapiens) (UniProt P04637). The test is described as follows: TOX21_p53_BLA_p2_ratio: Tox21 HCT-116 p53 Agonism Beta-lactamase Assay, Ratio, Phase 2 (AID 2283592; active means hit-call score of the fitted dose curve at least 0.9, where 1 is the maximum). The method in brief:
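Human colon HCT116 cells with an inducible p53 beta-lactamase reporter are exposed to test chemicals for 16 h at 37C. Reporter induction is read as the 460/530 nm emission ratio after CCF4-AM loading, normalized to DMSO.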

A short description of test [13]: TOX21_p53_BLA_p3_viability: Viability Assessment in the Tox21 HCT-116 p53 Agonism Beta-lactamase Assay, Phase 3 (AID 2283593; active means hit-call score of the fitted dose curve at least 0.9, where 1 is the maximum;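 further: cells exposed to compound for 16 h before reading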). The method in brief: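 Cellular ATP was quantified by CellTiter-Glo luminescence, read after 30 min at room temperature. Beforehand, HCT116 cells (4000/well) received compound 5 h post-seeding, 217-fold diluted from DMSO, then incubated 16 h at 37C.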

Test [14] has as its target Cellular tumor antigen p53 (Homo sapiens) (UniProt P04637). Kind of test: TOX21_p53_BLA_p3_ratio: Tox21 HCT-116 p53 Agonism Beta-lactamase Assay, Ratio, Phase 3 (AID 2283596; active means hit-call score of the fitted dose curve at least 0.9, where 1 is the maximum). In outline: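 HCT116 p53-bla cells (4000/well) given compound in DMSO (217-fold dilution) after 5 h, incubated 16 h at 37C. CCF4-AM substrate 2 h at room temperature; 460/530 nm emission ratio, gain fitted against DMSO.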

Test [15] in a line: TOX21_p53_BLA_p4_viability: Viability Assessment in the Tox21 HCT-116 p53 Agonism Beta-lactamase Assay, Phase 4 (AID 2283597; active means hit-call score of the fitted dose curve at least 0.9, where 1 is the maximum;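 further: hits lower the luminescence signal meaning cytotoxicity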). In outline:
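Luminescent ATP readout (CellTiter-Glo, 30 min, room temperature) in the same wells as the p53 bla ratio. HCT116 cells were treated for 16 h at 37C with DMSO-dissolved compounds.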

For test [16], the target named is Cellular tumor antigen p53 (Homo sapiens) (UniProt P04637). Kind of test: TOX21_p53_BLA_p5_ratio: Tox21 HCT-116 p53 Agonism Beta-lactamase Assay, Ratio, Phase 5 (AID 2283599; active means hit-call score of the fitted dose curve at least 0.9, where 1 is the maximum). In outline: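 Beta-lactamase reporter ratio (blue 460 nm over green 530 nm, 405 nm excitation) after 2 h CCF4-AM loading, in HCT-116 cells exposed 16 h at 37 C to compounds pinned at 217-fold dilution. Increases relative to DMSO baseline scored.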
Chain of Cellular tumor antigen p53 (Homo sapiens) (P04637 whole entry, looked up): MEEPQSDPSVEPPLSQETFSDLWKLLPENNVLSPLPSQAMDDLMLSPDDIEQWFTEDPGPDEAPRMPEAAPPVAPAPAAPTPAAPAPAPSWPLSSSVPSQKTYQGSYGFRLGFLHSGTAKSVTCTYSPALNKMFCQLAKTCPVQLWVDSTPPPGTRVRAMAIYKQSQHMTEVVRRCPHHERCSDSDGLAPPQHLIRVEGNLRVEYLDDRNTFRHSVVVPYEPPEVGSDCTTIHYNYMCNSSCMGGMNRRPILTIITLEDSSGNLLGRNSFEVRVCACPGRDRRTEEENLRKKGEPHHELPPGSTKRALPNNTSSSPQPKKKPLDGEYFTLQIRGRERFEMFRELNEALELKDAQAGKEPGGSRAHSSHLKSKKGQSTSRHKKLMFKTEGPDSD

Test [17] in a line: TOX21_p53_BLA_p5_viability: Viability Assessment in the Tox21 HCT-116 p53 Agonism Beta-lactamase Assay, Phase 5 (AID 2283600; active means hit-call score of the fitted dose curve at least 0.9, where 1 is the maximum). The method in brief:
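Seeded cells (4000/well) settle 5 h before compound addition. Plates then incubate 16 h at 37C, receive FRET substrate for 2 h, and finally CellTiter-Glo, with luminescence measured after a 30 min room-temperature incubation.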

Test [18] deals with Cellular tumor antigen p53 (Homo sapiens) (UniProt P04637). Kind of test: TOX21_p53_BLA_p4_ratio: Tox21 HCT-116 p53 Agonism Beta-lactamase Assay, Ratio, Phase 4 (AID 2283601; active means hit-call score of the fitted dose curve at least 0.9, where 1 is the maximum). In outline:
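Signal is the blue/green (460nm/530nm) ratio of cleaved versus uncleaved CCF4-AM substrate, read after 2 h substrate loading. Cells were HCT116 carrying the p53-responsive beta-lactamase reporter, dosed 16 h at 37C, 5% CO2; CellTiter-Glo measured in parallel.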

Records with an inconclusive call do not appear. Active and inactive are the calls of the source. How the source made its calls, unless noted: active means hit-call score of the fitted dose curve at least 0.9, where 1 is the maximum; inactive means score below 0.9.

In the case of `CCOC(=O)[C@]1(c2ccccc2)Oc2ccccc2[C@@H]1N`, the AC50 (commonly the midpoint of the concentration-response curve, whichever way the signal moves) in test [1] was 70.9 µM (active); in [3], 90.8 µM (active); in [4], 3.18 µM (active); in test [5], 83.1 µM (active); in [6], 80 µM (active); in test [8], 77.6 µM (active). The molecule was called inactive in test [2] and in [7].
In the case of `CC(C)(C)OOC(=O)c1ccccc1`, the outcome was “inactive” in test [1]; “inactive” with TIMP1, TIMP1 (gene 7076); “inactive” in test [3]; “inactive” in test [4]; “inactive” in test [9]; “inactive” in test [5]. Moreover, the outcome in [6], in test [7], in [8], in test [10], in test [11] and in test [12] was inactive. In addition, the molecule was classed as inactive in test [13], in [14], in test [15], in test [16] and in [17].
In the case of `Clc1ccccc1Cl`, the outcome is “inactive” in [1]; “inactive” in [2]; “inactive” in the test with TIMP1, TIMP1 (gene 7076); “inactive” in test [3]; “inactive” in test [4]; “inactive” in test [5]. For the same molecule, the result in test [7], in test [8] and in test [10] was inactive.
As to `[O-][Cl+]O`, the outcome was “inactive” in test [1]; “inactive” in test [2]; “inactive” with TIMP1, TIMP1 (gene 7076); “inactive” in test [3]; “inactive” in test [4]; “inactive” in test [9]. Also, the molecule was called inactive in test [5], in [7], in test [8], in test [10], in test [11] and in test [12]. The result in test [16] and in test [17] was inactive.
For the molecule `c1ccc(C2CO2)cc1` (stereo not given), the result in [1], in test [2], in [3], in [4], in test [9] and in test [5] was inactive. The result in [7], in [8], in [11], in test [13], in test [14] and in test [16] was inactive. For the same molecule, the result in test [17] and in [18] was inactive.
Consider `N#CC(Br)Br`, for which the outcome is “inactive” in test [1]; “inactive” with TIMP1, TIMP1 (gene 7076); “inactive” in test [3]; “inactive” in test [4]; “inactive” in test [5]; “inactive” in test [6]. Further, the molecule was classed as inactive in [7] and in test [8].
For `OCCCl`, the outcome in test [1] was “inactive”; with TIMP1, TIMP1 (gene 7076), “inactive”; in [3] it was “inactive”; in [4], “inactive”; in [9], “inactive”; in test [5], “inactive”. In addition, the molecule was called inactive in test [7], in test [8], in test [12], in [13] and in test [14].
Take `C[C@]12C=CC3=C4CCC(=O)C=C4CC[C@H]3[C@@H]1CC[C@@H]2O`: the outcome is “inactive” in [1]; “inactive” in the test with TIMP1, TIMP1 (gene 7076); “inactive” in [3]; “inactive” in test [8]; “inactive” in [10]. For the same molecule, the AC50 in test [4] is 15.7 µM (active); in [5], 1.01 µM (active); in [7] it was 72.4 µM (active).
`O=C(O)C1C2CCC(O2)C1C(=O)O` (stereo not given): the outcome in [1] is “inactive”; with TIMP1, TIMP1 (gene 7076), “inactive”; in test [3], “inactive”; in test [9], “inactive”; in test [7] it was “inactive”; in [10] it was “inactive”. The molecule was classed as inactive in test [11], in test [12], in [14], in [15], in test [16] and in test [18]. In addition, the AC50 in [2] was 35.1 µM (active); in test [4], 34.7 µM (active); in test [5], 50 µM (active); in test [8], 75.1 µM (active).
